# Laboratory results reported in PMC9838217, “Structure of SALL4 zinc finger domain reveals link between AT-rich DNA binding and Okihiro syndrome”.
# Residue numbers refer to the chain shown, from its start.
# Assays:
# Assay in all cases: HT-SELEX; high values mean tight binding
# Settings in all cases: protein: recombinant; vector His6-GST; dsDNA, one strand shown
# SALL4 ZFC4 WT (HT-SELEX) = target: T1, SALL4 ZFC4 WT (HT-SELEX) (Mus musculus, UniProt Q8BX22 870-940)
# T1 sequence: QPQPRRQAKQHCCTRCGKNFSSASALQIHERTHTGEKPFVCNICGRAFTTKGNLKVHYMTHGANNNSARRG
# Outline: (§1)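 Purified recombinant mouse SALL4 zinc finger cluster 4 (residues 870–940, 1 µg) and library DNA (1.5 µg first cycle, 200 ng later) were incubated for 10 min at room temperature in 100 µl of 10 mM Tris–HCl pH 7.5, 50 mM NaCl, poly(dI-dC) and DTT. After Ni2+ bead capture and up to 6 triplicate cycles of selection, DNA was MiSeq-sequenced and scanned for 6-mers. Binding signal is the fold change in each canonical k-mer's read fraction relative to the initial random library.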
# [1] = target: T2, SALL4 ZFC4 R900W (HT-SELEX) (Mus musculus, UniProt Q8BX22 870-940, R900W)
# T2 sequence: T1 sequence with R31W
# Outline: as §1
# [2] = target: T3, SALL4 ZFC4 G921D (HT-SELEX) (Mus musculus, UniProt Q8BX22 870-940, G921D)
# T3 sequence: T1 sequence with G52D
# Outline: as §1
sequence,measurement,setting,value
CAAGTC,binding signal,SALL4 ZFC4 WT (HT-SELEX),0.742 ± 0.0124 fold-change vs cycle 0
same,binding signal,[1],0.878 ± 0.025 fold-change vs cycle 0
same,binding signal,[2],0.942 ± 0.0196 fold-change vs cycle 0
ACAGAC,binding signal,SALL4 ZFC4 WT (HT-SELEX),0.687 ± 0.0257 fold-change vs cycle 0
same,binding signal,[1],0.791 ± 0.00124 fold-change vs cycle 0
same,binding signal,[2],0.865 ± 0.0133 fold-change vs cycle 0
CATTCA,binding signal,SALL4 ZFC4 WT (HT-SELEX),1.32 ± 0.0575 fold-change vs cycle 0
same,binding signal,[1],1.48 ± 0.0487 fold-change vs cycle 0
same,binding signal,[2],1.41 ± 0.0654 fold-change vs cycle 0
CTTGCC,binding signal,SALL4 ZFC4 WT (HT-SELEX),0.3123 ± 0.00236 fold-change vs cycle 0
same,binding signal,[1],0.384 ± 0.0251 fold-change vs cycle 0
same,binding signal,[2],0.501 ± 0.0709 fold-change vs cycle 0
ACAGGA,binding signal,SALL4 ZFC4 WT (HT-SELEX),0.851 ± 0.0194 fold-change vs cycle 0
same,binding signal,[1],1 ± 0.0486 fold-change vs cycle 0
same,binding signal,[2],1.01 ± 0.0583 fold-change vs cycle 0
GCACAC,binding signal,SALL4 ZFC4 WT (HT-SELEX),0.35 ± 0.011 fold-change vs cycle 0
same,binding signal,[1],0.453 ± 0.0146 fold-change vs cycle 0
same,binding signal,[2],0.583 ± 0.0993 fold-change vs cycle 0
